Measured values: PubChem BioAssay AID1259343 (VanderVen Lab, College of Veterinary Medicine, Cornell …, 2017)
Out of some 6,200 compounds screened, about 2,900 (47%) were called active. So high a share suggests a set chosen from earlier hits. The list shows a part of the results. Values without a mark were called inactive. No stated cut-off is given here; in the data, active means inhibition above about 50%; inactive means the rest.

assay: Mycobacterium tuberculosis growth inhibition, primary screen (AID 1259343); conditions: inhibition: at 10 µM, active compounds read high; outcome: 10 uM

Compound | inhibition
CC1=Nn2cc(-c3ccccc3)nc2SC1c1ccccc1 (stereo not given) | 20.8%
O=C(Nc1ccc(Oc2ccccc2)cc1)C1CC(=O)N(C2CC2)C1 (stereo not given) | 66.1% (active)
Clc1ccc(-c2noc(CSc3nncs3)n2)cc1 | -30.4%
CS(=O)(=O)NCc1cccc(-c2ccc(C#N)s2)c1 | 2.92%
CCCNC(=O)C1(C)CCN(Cc2csc(-c3ccc(Cl)cc3)n2)C1 (stereo not given) | 30.7%
CC(C)(C)NC(=O)COc1ccc2oc3c(c2c1)CCCC3 | 31.6%
Cc1cc(S(=O)(=O)Nc2ccc(F)c(Cl)c2)c(C)s1 | 30.5%
O=C(Cn1ncc(Cl)c(Cl)c1=O)Nc1ccc2ccccc2c1 | 11%
Cn1c(CCC(=O)Nc2ccc(F)cc2F)nc(=O)c2ccccc21 | 72.3% (active)
O=C(CCl)NCCCCCCCCCNC(=O)CCl | 93.8% (active)
N#Cc1ccc(Nc2ccc(OC3CCCC3)cc2)nc1 | 93.4% (active)
COc1cc(C(=O)Nc2cc(C)cc(C)c2)cc(Cl)c1O | -11.6%
S=C(NCc1ccco1)N1CCC2CCCCC2C1 (stereo not given) | 86.6% (active)
Cc1ccc(=O)n(CC(=O)Nc2ccc(Sc3ccccc3Cl)cc2)n1 | 5.63%
CCOc1ccccc1NC(=O)N1CCN(CCCOC(c2ccc(Cl)cc2)c2ccc(Cl)cc2)CC1 | 16.6%
O=C(NCc1ccco1)c1cc(-c2cccs2)on1 | 35.1%
O=[N+]([O-])c1ccc(C2CN=C(Nc3ccccc3)O2)cc1 (stereo not given) | 74% (active)
O=C1NC(=O)C(=Cc2ccc(F)cc2)S1 | -10.1%
CN(Cc1cnn(-c2ccc(F)cc2)c1)Cc1nc(CC2CC2)no1 | 23%
Cc1cccc(-c2nc3c(NCc4ccccc4)nccc3[nH]2)c1 | 68.2% (active)
Cc1ccc(OCc2cn(-c3ccc(Cl)cc3)nn2)cn1 | 24.1%
S=c1nc(NC2CC2)c2ccccc2[nH]1 | 85.5% (active)

Compound | inhibition
COc1ccc(C2=NOC(c3ccc(C)cc3)C2)cc1 (stereo not given) | 22.2%
CC(C)CSc1nnc(SCC(=O)Nc2ccc(C#N)cc2)s1 | -25.3%
N#Cc1cccnc1N1CCC(CCc2ccc(O)cc2)CC1 | 93.1% (active)
O=C(NNC1c2ccccc2-c2ccccc21)c1ccccc1 | 32.6%
O=C(Nc1ccc2c(c1)Cc1ccccc1-2)C1CCCO1 (stereo not given) | 81.9% (active)
O=S(=O)(Nc1cnc(Br)cn1)c1cccc(Cl)c1 | 10.2%
COc1ccc(-c2ccc(C(=O)N3CCCC(c4ccccc4)CC3)cn2)cc1 (stereo not given) | 36.2%
N#CC(C#N)=NNc1ccc(F)cc1 | 91.2% (active)
CN(C(=O)CN1CCC(c2cc3ccccc3[nH]2)CC1)C1CC1 | -6.34%
CSc1cccc(NC(=O)Cc2csc(N3CCCC3=O)n2)c1 | 70.3% (active)
COC(=O)c1ccc(N2CCN(Cc3nc(Cc4cccc(F)c4)no3)CC2)cc1 | 59.4% (active)
COC(=O)c1sccc1NC(=O)C=Cc1cccs1 | 81.4% (active)
CC(C)N1CCN(Cc2ccc(C#CC(C)(C)O)s2)CC1CCO (stereo not given) | 77.8% (active)
COC(=O)c1sccc1NS(=O)(=O)c1cc(Cl)cc(Cl)c1 | 7.22%
O=C(O)c1ccc2c(c1)C1C=CCC1C(c1ccc(Br)cc1)N2 (stereo not given) | 66.8% (active)
Cc1cc(CNC(=O)CS(=O)(=O)Cc2cccc(Cl)c2)ccc1F | 15.5%
CCCCCCNC(=O)Nc1ccc(S(=O)(=O)Nc2ccc(CCNC[C@H](O)COc3ccc(O)cc3)cc2)cc1 | 18.9%
Cc1ccc(S(=O)(=O)Nc2ccc(Br)cc2Br)c(C)c1 | 50.7% (active)
Nc1ccc(-c2nc(-c3ccccc3)c3cc(N)ccc3n2)cc1 | 29.6%
CN=c1scc(-c2ccco2)n1N=Cc1cc(Br)c(O)c(OC)c1 | 82.5% (active)
N#CCSc1nc2c(c(C3CC=CCC3)c1C#N)CCC2 (stereo not given) | 66.1% (active)
CC1(Cc2ccccc2F)C(=O)Nc2ccc(-c3cccnc3)cc21 (stereo not given) | 55.3% (active)

Compound | inhibition
CC(C)CSc1nnc(Nc2ccc(C(C)C)cc2)s1 | 92.2% (active)
NCCOCc1ccc(-c2cc3ccccc3o2)cc1 | 15.6%
COc1ccc([C@@H](C)C(=O)c2ccc(O)cc2O)cc1 | 64.6% (active)
COc1cccc(-c2cc(C(=O)O)n3nc(-c4ccccc4)cc3n2)c1 | 104% (active)
CC1CN(C(=O)Nc2ccccc2C(F)(F)F)c2cccnc2N1 (stereo not given) | 24.7%
CC(C)Oc1ccc2c(=O)cc(-c3ccccc3)oc2c1 | 58.7% (active)
CN[C@H]1C[C@@H](N)[C@H](O)[C@@H](O[C@@H]2O[C@H](CO)[C@@H]3OC4(O[C@@H]3[C@@H]2O)O[C@H](C(N)CO)[C@H](O)[C@H](O)[C@H]4O)[C@@H]1O (stereo not given in full) | 41.3%
O=C(NC1CCCCCC1)c1ccco1 | 55.1% (active)
Cc1cccc(C)c1-n1nnnc1SC(C)C(=O)NC(=O)NC1CCCCC1 (stereo not given) | 81.5% (active)
FC(F)(F)c1cccc(-c2nnn(Cc3ncc(-c4ccccc4)o3)n2)c1 | 58.2% (active)
O=C1c2ccccc2S(=O)(=O)N1Cc1ccccc1Oc1ccccc1 | 8.36%
COc1ccc(C(N)=S)cc1 | 68.6% (active)
Cc1cc(C)n(-c2nc(NC(C)C)nc(NC(C)(C)C)n2)n1 | 101% (active)
CCS(=O)(=O)c1ccc(-c2cccc(NS(=O)(=O)c3ccc(C)cc3C)c2)nn1 | 99.5% (active)
O=C(CCl)NC(=O)NCc1cccs1 | -19.2%
N#Cc1ccc([N+](=O)[O-])c(O)c1 | 77.2% (active)
O=c1oc2ccccc2c(O)c1C(c1cncs1)c1c(O)c2ccccc2oc1=O | -17.6%
COc1ccc(OCCN2C(=O)CN(/C=C/c3ccccc3)C2=O)cc1 | -5.21%
NC(N)=NN=C1c2ccccc2-c2ccccc21 | -74.8%
Cc1cc(=O)[nH]c(-n2nc(C3CC3)cc2NC(=O)COc2ccc(Cl)cc2)n1 | 100% (active)
CNC(=O)NC(=O)CCSC(C)c1nc(-c2ccc(C)c(F)c2)no1 (stereo not given) | 91.8% (active)
